Among all 52,000 compounds or so, about 4,300 (8.3%) were called active. The sample holds actives, similar compounds and a random draw of the others, so the mix is not that of the screen. No stated cut-off is given here; in the data, active means survival mostly below about 52% (no sharp cut-off); inactive means mostly above about 56%.
test system: DeltatarO mutant; test: S. aureus survival, RN4220 and DeltatarO strains – OD600, teichoic acid synthesis inhibitors, primary screen (AID 463173); settings: S. aureus RN4220 wild type/DeltatarO growth, OD600, 18 h, stronger effect = lower value, screened at 18.75 µg/mL (by protocol)

Row | SMILES | survival
1 | O=C(Nc1ccc(F)cc1F)c1cc(S(=O)(=O)N2CCCCC2)c[nH]1 | 83% (inactive)
2 | O=C(c1ccccc1Cl)N(Cc1ccco1)Cc1cc2cc3c(cc2nc1Cl)OCO3 | 103% (inactive)
3 | CCCCN(CC)CCCNC(=O)c1cn(C)c(=O)c2c1c1ccccc1n2C | 139% (inactive)
4 | COc1ccc(Cl)cc1NC(=O)NCCn1c(=O)oc2ccc(C)cc21 | 46% (active)
5 | Cc1cc(N2CCCCC2)nc2ccc(NC(=O)c3cccc(F)c3)cc12 | 83% (inactive)
6 | COc1cccc(CNC(=O)Cn2c(SCC(=O)Nc3ccc(C)c(C)c3)nc3ccccc32)c1 | 87% (inactive)
7 | COc1ccccc1CNC(=O)CCCn1c(=O)c2ccccc2n(CC(=O)Nc2c(C)cc(C)cc2C)c1=O | 166% (inactive)
8 | Cc1cccc(CCn2c(=O)c3ccccc3n(CC(=O)Nc3ccccc3F)c2=O)c1 | 76% (inactive)
9 | Cc1ccc(-c2c3c(=O)n(C)c(=O)n(C)c3cn2-c2cc(C)ccc2O)cc1 | 75% (inactive)
10 | CCOC(=O)c1c(NC(=O)c2cc(-c3ccc(Br)cc3)on2)sc(C)c1C | 166% (inactive)
11 | COC(=O)c1ccccc1NC(=O)CSc1nc(=O)cc(N)n1-c1ccccc1 | 38% (active)
12 | Cc1ccc(-c2ccc(CCC(=O)O)n2-c2cccc(C)c2C)cc1 | 34% (active)
13 | CCN(CC)c1cc(C)c2cc(NC(=O)c3cccc(F)c3)ccc2n1 | 42% (inactive)
14 | CC(=O)N1c2ccccc2N(C)C(=O)C1(C)C | 88% (inactive)
15 | O=S(=O)(Nc1nc2n(n1)C(c1ccc(F)cc1)C=C(c1ccccc1)N2)c1ccccc1 (stereo not given) | 73% (inactive)
16 | CCCc1cc(=O)[nH]c(SCc2nc(-c3ccc(C)cc3)no2)n1 | 78% (inactive)
17 | COc1ccc(CNC(=O)c2cnc(N3CCCC3)nc2C)cc1 | 71% (inactive)
18 | CC(Sc1nc(NC(C)(C)C)nc(N(C)C)n1)C(=O)Nc1ccccc1 (stereo not given) | 68% (inactive)
19 | COc1cccc(N2CC(NC(=O)C3CCCC3)CC2=O)c1 (stereo not given) | 46% (active)
20 | Cc1ccccc1CSCCNC(=O)CN(c1ccccc1)S(=O)(=O)N(C)C | 52% (inactive)
21 | COc1cccc2sc(NC(=O)CS(=O)(=O)c3ccc(C)cc3)nc12 | 101% (inactive)
22 | CCC1CCCCN1C(=O)Cn1c(=O)n(CC2CCC(C(=O)NC)CC2)c(=O)c2sccc21 (stereo not given) | 102% (inactive)
23 | Cc1ccc(NC(=O)N2CCc3cc(S(=O)(=O)N4CCC(C)CC4)ccc32)cc1F | 105% (inactive)

Row | SMILES | survival
24 | COc1ccc(CCNC(=O)Cc2c(C)c3c(cc(C)c4c(C)c(C)oc43)oc2=O)cc1OC | 83% (inactive)
25 | N#Cc1c(NC(=O)c2ccccc2)oc(-c2ccccc2)c1-c1ccccc1 | 56% (inactive)
26 | Cc1cc(C)c2c(n1)SCCN2C(=O)Nc1ccc(C(=O)Nc2cc(Cl)ccc2C)cc1 | 97% (inactive)
27 | COc1ccccc1Nc1c2c(nc3ccc(NC(=O)c4ccc(OC)c(OC)c4)cc13)CCCC2 | 59% (inactive)
28 | COc1ccc(Cl)cc1NC(=O)Cn1nc(C(F)(F)F)c2c1CCCC2 | 35% (active)
29 | O=C(Nc1nccs1)c1ccc(-c2ccc(Cl)cc2)o1 | 35% (active)
30 | CCc1ccccc1NC(=O)Cn1c(-c2nonc2N)nc2ccccc21 | 86% (inactive)
31 | Cc1cccc(CNC(=O)CCCN2C(=O)COc3ccc(C)cc32)c1 | 112% (inactive)
32 | COc1ccc(NC(=O)Cn2cc(C#N)c3ccccc32)cc1 | 67% (inactive)
33 | O=C(NCCCN1CCN(c2ccccc2)CC1)c1cc2c(s1)-c1ccccc1OC2 | 53% (inactive)
34 | CC(C)Oc1ccc(C(=O)N(Cc2ccc(N(C)C)cc2)C2CCS(=O)(=O)C2)cc1 (stereo not given) | 54% (inactive)
35 | O=C(Nc1cccc(F)c1)C1CCN(S(=O)(=O)c2cccc3nsnc23)CC1 | 83% (inactive)
36 | COc1ccc(S(=O)(=O)Nc2ccc3c(c2)CCCN3S(=O)(=O)c2ccc(C)cc2)cc1F | 74% (inactive)
37 | Cc1cc(NC(=O)CSc2nc3c([nH]c4ccccc43)c(=O)n2-c2ccccc2F)no1 | 88% (inactive)
38 | COc1ccc(OC)c(NC(=O)N2CC3CCCN3c3ccccc32)c1 (stereo not given) | 89% (inactive)
39 | COC(=O)c1sc(-c2ccccc2)cc1NC(=O)Nc1ccccc1Cl | 43% (inactive)
40 | CCc1nnc(NC(=O)c2nc(SCc3cccc(C)c3)ncc2Cl)s1 | 5% (active)
41 | CCc1ccc(CNC(=O)c2ccc3nc(SCc4ccc(F)cc4)n(C)c3c2)cc1 | 94% (inactive)
42 | COC(=O)c1ccccc1NC(=O)Cn1c(=O)n(-c2cccc(OC)c2)c(=O)c2c(C)c(C(=O)N(C)C)sc21 | 117% (inactive)
43 | COc1ccc(NC(=O)CCSc2nc(-c3ccc(OC)cc3)cc(C(F)(F)F)n2)cc1 | 70% (inactive)
44 | CCOc1ccc(S(=O)(=O)NCCc2csc(-c3ccc(Cl)cc3)n2)cc1 | 91% (inactive)
45 | O=S(=O)(NCc1nc2cccnc2n1Cc1ccc(F)cc1)c1ccc(Cl)s1 | -5% (active)
46 | O=c1[nH]c(SCc2cccc(Cl)c2)nc2c1CCC2 | 85% (inactive)

Row | SMILES | survival
47 | COCCNc1oc(-c2ccc(OC)cc2)nc1C#N | 54% (inactive)
48 | CCOC(=O)c1c(C)[nH]c(C)c1S(=O)(=O)N(C)CC(=O)Nc1ccc(C)cc1C | 95% (inactive)
49 | CCc1ccc2oc(C(=O)Nc3c(C)n(C)n(-c4ccccc4)c3=O)cc(=O)c2c1 | 97% (inactive)
50 | Cc1cc2oc(C(=O)Nc3ccc(S(=O)(=O)N4CCCCCC4)cc3)cc(=O)c2cc1C | 42% (active)
51 | O=C(Nc1cc(-c2nc3ccccc3o2)ccc1Cl)c1ccc(Br)o1 | 54% (active)
52 | Cc1c(C(=O)N2CCOCC2)oc2c1-c1nn(CC(=O)NCc3ccccc3)cc1CC2 | 79% (inactive)
53 | CC1CCN(C(=O)c2cc(-c3ccc(Br)cc3)on2)CC1 | 51% (inactive)
54 | CCOC(=O)c1c(C)oc2ccc(OCC(N)=O)cc12 | 100% (inactive)
55 | O=C(Nc1nc2n(n1)C(c1ccc(F)cc1)C=C(c1ccc(Cl)cc1)N2)c1ccco1 (stereo not given) | 16% (active)
56 | CCOC(=O)c1cnc2c(ccc3ccccc32)c1Nc1ccc(OC)c(OC)c1 | 7% (active)
57 | CC1CCc2c(sc3nnn(Cc4ccccc4)c(=O)c23)C1 (stereo not given) | 3% (active)
58 | CC1CCN(C(=O)CSc2nc3c([nH]c4ccccc43)c(=O)n2-c2ccccc2)CC1 | 75% (inactive)
59 | Cc1ccc(NC(=O)c2nc(S(C)(=O)=O)ncc2N(Cc2ccco2)Cc2ccccc2F)c(C)c1 | 37% (active)
60 | O=C(NC1CCCC1)c1ccc(CSc2nc3cccnc3n2Cc2ccccc2F)cc1 | 37% (active)
61 | COc1ccc(C(=O)NNc2ncnc3c2cnn3-c2ccc(C)cc2C)cc1 | 0% (active)
62 | Cc1ccc(Cn2cc(C(=O)c3ccc4c(c3)OCO4)c(=O)c3cc(C)ccc32)cc1 | 59% (inactive)
63 | CC1(c2ccc(Cl)cc2)CC(C)(C)N(C(=O)c2cccc(F)c2)c2ccccc21 (stereo not given) | 11% (active)
64 | CC(C)CC(=O)Nc1cccc(-c2nc3ccccc3[nH]2)c1 | 68% (inactive)
65 | CCCC(CCC)C(=O)Nc1cccc(-c2cn3cccnc3n2)c1 | 83% (inactive)
66 | Cc1ccc(C)c(N2CCN(Cc3csc(C)c3C)CC2)c1 | 77% (inactive)
67 | CCc1ccccc1NC(=O)Cn1nnc(C(=O)NCc2cccc(OC)c2)c1N | 70% (inactive)
68 | CC(C)c1c(O)nc(SCCN2CCOCC2)[nH]c1=O | 92% (inactive)
69 | COc1cccc(C2=CC(c3cc(Br)ccc3F)n3nnnc3N2)c1 (stereo not given) | -2% (active)

Row | SMILES | survival
70 | Cc1cccc(C)c1NS(=O)(=O)c1ccc(NS(=O)(=O)c2ccc3c(c2)OCCO3)cc1 | 110% (inactive)
71 | CCOC(=O)c1c(NC(=O)c2cc(Cl)ccc2Cl)sc2c1CCCC2 | 72% (inactive)
72 | Cc1cc(C)c2oc(C(=O)Nc3c(C(=O)c4ccccc4)oc4ccccc34)cc(=O)c2c1 | 55% (inactive)
73 | CCc1ccc(C2CC(=O)c3c([nH]c(C(=O)OCC4CCCCC4)c3C)C2)cc1 (stereo not given) | 89% (inactive)
74 | COc1ccc(C(=O)Nc2ccccc2C(=O)NC(C(=O)O)C(C)C)cc1 (stereo not given) | 84% (inactive)
75 | Cc1ccc(NC(=O)c2sc3nc(-c4ccc(F)cc4)cn3c2C)c(C)c1 | 81% (inactive)
76 | O=C(COc1ccccc1-c1nc(-c2ccccc2)no1)Nc1cccc([N+](=O)[O-])c1 | 34% (active)
77 | Cn1cnc(S(=O)(=O)N2CCCC(C(=O)NCc3ccccc3Cl)C2)c1 (stereo not given) | 99% (inactive)
78 | Cc1ccn2c(Nc3ccc4c(c3)OCO4)c(-c3ccc(C)o3)nc2c1 | 81% (inactive)
79 | O=C(NCc1ccccc1)C(=O)NCC(c1cccs1)S(=O)(=O)c1cccs1 (stereo not given) | 91% (inactive)
80 | COc1ccc(-c2cc(C(=O)Nc3ccc4c(c3)OCO4)no2)cc1OC | 65% (inactive)
81 | FC(F)(F)COc1nc(OCC(F)(F)F)nc(OCC(F)(F)F)n1 | 74% (inactive)
82 | COc1ccccc1NC(=O)CSC1=Nc2ccccc2C2=NC(CC(=O)NCc3ccccc3)C(=O)N12 (stereo not given) | 71% (inactive)
83 | Cc1n[nH]c(=S)n1CC(=O)n1c2c(c3ccccc31)CCCC2 | 91% (inactive)
84 | CCOc1ccc(C(=O)Nc2cccc(-c3nc4cc(Cl)cc(Cl)c4o3)c2)cc1 | 84% (inactive)
85 | O=c1[nH]cnc2nc3c4ccccc4c4ccccc4c3nc12 | 74% (inactive)
86 | Cc1cc(C)cc(NC(c2nnc(-c3cccc(F)c3)o2)c2ccc(F)cc2Cl)c1 (stereo not given) | 48% (inactive)
87 | O=C(c1cc(-c2ccccc2)on1)N1CCCCC1 | 95% (inactive)
88 | O=C(CSc1nnc(COc2ccc(F)cc2)o1)N1c2ccccc2CCc2ccccc21 | 65% (inactive)
89 | CCOC(=O)CSc1nc(-c2ccccc2)cc(C(F)(F)F)c1C#N | 70% (inactive)
90 | CCNC(=S)N1CCC(NC(=O)c2ccccc2)CC1 | 110% (inactive)
